Common to all, as to details: concentration: 10 µM; 24 h
Test [1] relates to HCC1569. The test can be described thus: cell number relative to DMSO (% of DMSO); higher = more cells (less growth inhibition / toxicity). Summed up:
(§1)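 Six fields per well were imaged at ×10 after the cells were fixed in 3.7% formaldehyde and stained with a rabbit anti-H1.0 antibody, an AlexaFluor 647 secondary and DAPI. The HCC1569 and TDF cells had been plated at 800 per well in 384-well plates (RPMI, 10% FBS) and treated in triplicate with compounds at 10 µM for 24 h at 37 °C. The values are the median of replicates of H1.0 nuclear intensity or cell number, as percent of the plate control. Smoothing for positional effects was applied to HCC1569 data.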

Test [2] has as its system TDF. The test is described as above. Summed up:
as §1

Test [3] relates to TDF. The test is described as follows: H1.0 immunofluorescence intensity relative to DMSO (% of DMSO); higher = stronger H1.0 induction, active = 120 or more. Summed up:
as §1

In test [4] the test system is HCC1569. The test can be described thus: H1.0 immunofluorescence intensity relative to DMSO (% of DMSO); higher = stronger H1.0 induction, active = 140 or more. Summed up:
as §1

± gives the standard deviation of the averaged measurements.
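Wherever H1.0 immunofluorescence intensity relative to DMSO is given: TDF is a line of transformed human dermal fibroblasts of mesenchymal origin.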
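Wherever cell number relative to DMSO is given: TDF denotes transformed human dermal fibroblasts of mesenchymal origin.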

With `CCCCCCCCCC(=O)O` [Decanoic acid], the results for the cell number in test [1] and in test [2] were 105 and 95.3, respectively. In addition, the H1.0 immunofluorescence intensity is 100 (inactive) in test [3] and 103 (inactive) in test [4].
In the same order, the values of `COc1ccc2c(c1)c(CC(=O)Nc1ccc(NC(C)=O)cc1)c(C)n2C(=O)c1ccc(Cl)cc1` [N-(4-acetamidophenyl)indomethacinamide] are 78.7, 70.1, 134 (active) and 149 (active).
The matching figures for `Cl.N[C@@H](Cc1cnc[nH]1)C(=O)O` [L-Histidine hydrochloride]: 101, 109, 99 (inactive) and 95.8 (inactive).
The matching figures for `Cl.Cn1ccc2cc3c(cc21)CCN3C(=O)Nc1cccnc1`: 101, 112, 87.9 (inactive) and 100 (inactive).
For `O=c1c(O)c(-c2ccc(O)cc2O)oc2cc(O)cc(O)c12` [Morine], the cell number in test [1] amounted to 101; in test [2], 109. Besides, the H1.0 immunofluorescence intensity in test [3] was 95 (inactive); in test [4], 82.4 (inactive).
Take `COc1cc(-c2ccc(=O)[nH]n2)ccc1OC(F)F` [Zardaverine]: the cell number in test [1] came to 106 ± 5.7; in test [2], 107 ± 9.4. Besides, the H1.0 immunofluorescence intensity was 91.5 (inactive) in test [3] and 110 (inactive) in test [4].
The matching figures for `O=C(ON1C(=O)CCC1=O)N1CCN(C(c2ccc(Cl)cc2)c2ccc(Cl)cc2)CC1`: 77.8, 82.1, 112 (inactive) and 126 (inactive).
For `NS(=O)(=O)c1ccc(S(=O)(=O)Nc2cccc3c(Cl)c[nH]c23)cc1` [N~1~-(3-chloro-1H-indol-7-yl)-1,4-benzenedisulfonamide], the cell number in test [1] turned out to be 95.3; in test [2], 103. Also, the H1.0 immunofluorescence intensity in test [3] was 96.2 (inactive); in test [4], 107 (inactive).
In the same order, the values of `CCC1(c2ccccc2)NC(=O)N(C)C1=O` (stereo not given) [Mephenytoin] are 100, 109, 98.5 (inactive) and 104 (inactive).
The matching figures for `CC(C)[N+]1(C)C2CCC1CC(OC(=O)C(CO)c1ccccc1)C2.[Br-]` (stereo not given) [Ipratropium.Br]: 102, 98, 91.5 (inactive) and 110 (inactive).
